This is an account of results in PubChem BioAssay AID651597 (National Center for Advancing Translational Sciences (NCATS), 2012).

Structures are written as SMILES. The campaign covered roughly 1,100 compounds. About 390 (35%) were called active. Roughly 30% stayed inconclusive and do not appear here. Some of the results follow. Values without a mark were called inactive. The call rests on the fitted dose curve; in most records, active means well fitted inhibition curve with a large enough effect; inconclusive means small, poorly fitted or top-dose-only effect; inactive means flat fitted curve, though single readings scatter.
On the % scale 0 is the no-effect control and ±100 the full control effect; potency means the concentration at half of the fitted maximal effect.

This test concerns the target Luciferin 4-monooxygenase (Photinus pyralis) (UniProt P08659). The experiment in a line: qHTS of Nrf2 Activators: Hit Validation in Secondary FLuc Assay. Further: nearly all actives have a fitted effect of over 65% in size. The note with it: firefly luciferase inhibition counter-screen, luminescence; series mostly up to 57.5 µM; activity, negative = inhibition: at the top concentration. The procedure, abridged: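 Counter-screen on purified firefly luciferase with ATP and D-luciferin at Km concentrations; compounds flagged if they inhibit the enzyme, indicating possible reporter stabilization rather than ARE activation.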
As for `COc1cc(OC)cc(-c2nc3ccccc3s2)c1`, the Potency is 3.79 µM (active).
Consider `O=c1oc2ccc(Br)cc2cc1-c1nc2ccccc2o1`, for which the “activity, negative = inhibition” value was -2.54%.
Consider `COC(CN(C(=O)CCl)C(C(=O)NC1CCCCC1)c1ccccc1C)OC` (stereo unspecified), for which the “activity, negative = inhibition” value is -0.975%.
For the molecule `COc1cccc(C(=O)Nc2cc(Cl)c(O)c(Cl)c2)c1`, the Potency was 12 µM (active).
On to `Nc1c(C(=O)c2ccc(Br)s2)oc2ccccc12`, for which the Potency is 2.69 µM (active).
As to `Cc1csc(NC(=O)Nc2ccccc2[N+](=O)[O-])n1`, the Potency was 2.69 µM (active).
In the case of `CCOc1ccccc1NC(=O)C1COc2ccccc2O1` (stereo unspecified), the “activity, negative = inhibition” value is -24%.
For `O=C(Nc1nc2c(Cl)cccc2s1)c1ccc([N+](=O)[O-])o1`, the Potency is 10.7 µM (active).
`CCCn1nc([N+](=O)[O-])c(C(C#N)c2nc3ccccc3s2)c(Cl)c1=O` (stereo unspecified): the Potency is 12 µM (active).
In the case of `Cc1sc2c(c1C)C(=O)NC(c1ccccc1F)N2` (stereo unspecified), the Potency is 2.39 µM (active).
Regarding `O=C(Nc1cc2nn(-c3ccccc3)nc2cc1Cl)c1ccco1`, the Potency is 0.849 µM (active).
`COc1ccc(Cl)cc1C(=O)O/N=C(\N)c1ccccn1`: the Potency was 10.7 µM (active).
Consider `Cc1cc(N2CCOCC2)n2nc(-c3cccc(F)c3)cc2n1`, for which the “activity, negative = inhibition” value is -21.8%.
With `O=C1c2cccc3cccc(c23)C(=O)N1CCCN(C(=O)c1cccs1)c1cccc(F)c1`, the “activity, negative = inhibition” value was 5.37%.
Consider `O=C(/C=C/c1ccc(-c2ccccc2[N+](=O)[O-])o1)c1ccccc1`, for which the Potency was 5.36 µM (active).
Consider `O=c1oc2ccccc2cc1-c1csc(Nc2ccc(O)cc2)n1`, for which the Potency is 1.35 µM (active).
As to `O=C(/C=C/c1ccco1)NC(=S)Nc1ccccc1N1CCCC1`, the “activity, negative = inhibition” value was -27.1%.
With `Cc1ccc(Cl)c2sc(NC(=O)C3CC3)nc12`, the “activity, negative = inhibition” value was 2.02%.
Consider `O=C(NC(=S)Nc1cccc2cccnc12)c1cccs1`, for which the Potency is 0.953 µM (active).
Consider `CCC1C/C(=C/c2cccs2)C(=O)/C(=C/c2cccs2)C1` (stereo unspecified), for which the “activity, negative = inhibition” value is -23.6%.
Same read-out and setting: the same measure for `CC(=O)Oc1ccc(-c2nc3c(C)cccc3c(=O)o2)cc1`: -26.3%.
As to `Nc1c(Cl)c(Cl)nc(C(=O)N/N=C/c2ccco2)c1Cl`, the “activity, negative = inhibition” value was -5.24%.
For the molecule `CC(=O)COc1ccc2c(c1C)O/C(=C\c1ccco1)C2=O`, the Potency is 0.601 µM (active).
`COc1ccc(C2NC(=S)NC3=C2CCCC3=C2SCCS2)cc1` (stereo unspecified): the “activity, negative = inhibition” value was -29.4%.
Turning to `Cc1cc(C)c(C#N)c(OCC(=O)c2ccc(Br)cc2)n1`, the “activity, negative = inhibition” value is -2.59%.
On to `O=[N+]([O-])c1cnccc1-n1nnc2ccccc21`, for which the “activity, negative = inhibition” value is 4.14%.
Turning to `Cc1ccccc1/C=C1\C(=O)Nc2ccc(F)cc21`, the “activity, negative = inhibition” value was -16.3%.
Regarding `CCCn1c(-c2cccs2)nc2nc3ccccc3nc21`, the Potency is 12 µM (active).
For `O=C(CNC(=S)NC(=O)c1ccccc1Br)c1ccccc1`, the “activity, negative = inhibition” value was -2.89%.
On to `CCN1C(=O)/C(=C\c2ccco2)C(C(=O)OC)=C1C`, for which the “activity, negative = inhibition” value is -1.69%.
Consider `NC(=O)c1c(NC(=O)c2ccco2)sc2c1CCC2`, for which the Potency was 2.13 µM (active).
With `Oc1ccccc1Nc1nc2ccccc2n2nnnc12`, the Potency is 10.7 µM (active).
As for `Cc1csc2nc(NC(=O)c3ccccc3)sc(=O)c12`, the Potency was 2.39 µM (active).
For `COc1ccc(Cl)cc1NC(=O)CCS(=O)(=O)c1cccc2nonc12`, the “activity, negative = inhibition” value is -0.0594%.
With `O=C(N/N=C\c1ccco1)Nc1cccc(Cl)c1`, the Potency was 8.49 µM (active).
Turning to `O=C(COCc1cc(-c2cccs2)on1)Nc1cc(Cl)ccc1O`, the “activity, negative = inhibition” value was -0.806%.
Regarding `COc1ccc([N+](=O)[O-])cc1NC(=O)c1ccco1`, the “activity, negative = inhibition” value was -0.817%.
Consider `Clc1ccc(-c2nnc(-c3cccc4ccccc34)o2)cc1`, for which the Potency was 1.35 µM (active).
`O=C(Nc1nc2c(ccc3ccccc32)s1)c1ccco1`: the Potency was 4.78 µM (active).
`Cc1nc(C)c(C(=O)N/N=C/c2ccco2)s1`: the “activity, negative = inhibition” value is -9.17%.
Regarding `CC(=O)c1cc2c(cc1NC(=O)CSc1nc3ccccc3o1)OCO2`, the “activity, negative = inhibition” value is -5.24%.
On to `COc1ccc(Cl)cc1NC(=O)c1ccco1`, for which the “activity, negative = inhibition” value was 0.501%.
Consider `O=C(Nc1ncnc2sc3c(c12)CCC3)c1ccco1`, for which the “activity, negative = inhibition” value is 0.673%.
Take `O=C(NC(=S)Nc1ccccc1O)c1ccccc1Cl`: the Potency was 8.49 µM (active).
As to `COc1ccc(C(C#N)=C2C=CC(=NO)C=C2)cc1`, the Potency was 8.49 µM (active).
`O=C(Nc1ccccc1)c1cc([N+](=O)[O-])ccc1Cl`: the “activity, negative = inhibition” value was 7.81%.
On to `CC(C)OC(=O)c1cn(-c2ccccc2)nc1-c1ccco1`, for which the Potency is 6.75 µM (active).
In the case of `O=C1S/C(=C\C=C\c2ccco2)C(=O)N1c1ccccc1`, the Potency is 6.75 µM (active).
In the case of `CSc1nsc(SC)c1C(=O)Nc1ccc(Cl)cc1`, the “activity, negative = inhibition” value was -1.94%.
In the case of `COC(=O)c1ccccc1NC(=O)c1cc(-c2ccco2)on1`, the “activity, negative = inhibition” value is -22.9%.
For the molecule `Cc1cc(NCc2ccco2)n2c(nc3ccccc32)c1C#N`, the “activity, negative = inhibition” value is -6.56%.
With `Cc1ccc(-c2cc(-c3cccc(F)c3)n[nH]2)c(O)c1`, the Potency is 1.2 µM (active).
Take `O=C1N/C(=C\c2ccsc2)C(=O)N1Cc1ccc(F)cc1`: the “activity, negative = inhibition” value is -2.1%.
Same read-out and setting: the same measure for `Cn1c(=O)c2nc(NCc3ccccc3)sc2n(C)c1=O`: 5.85%; for `O=C1CC(C(=O)Nc2ccc(Cl)c(Cl)c2)S/C(=N\N=C\c2ccco2)N1` (stereo unspecified): -21.8%.
In the case of `Nc1ccc2c(c1)Cc1c(F)cccc1-2`, the Potency was 7.57 µM (active).
